# High-throughput results (PubChem)
# Rows were chosen to be rich in hits. Some 2.3% of all compounds tested hit in one or more screens of this group.
# LEDGF integ inh: blocks HIV-1 LEDGF/p75-dependent DNA integration; hit rate 0.64% among 370,000; TR-FRET IN-LEDGF/p75 DNA integration, Eu/Cy5; inhibition, % at 3.7 µM;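 active means inhibition above the screen-wide mean plus 3 SD, cut at about 13% in these data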;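 further: signal is the Cy5 over europium emission ratio at 671 and 618 nm; 0% = plate median of compound wells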
# MBD2 DNA inh: MBD2-methylated oligo binding inhibition; inhibition, % at 4.4 µM; TR-FRET, MBD2 binding to methylated oligonucleotide; hit rate 0.31% among 370,000; in the data active means inhibition above about 13%
# UHRF1 MBD2 ctr: UHRF1 methyl-DNA binding inhibition. Q96T88. UHRF1 binding to methylated oligo, TR-FRET. inhibition, % at 4.4 µM. hit rate 0.75% among 370,000; in the data active means inhibition above about 21%;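 further: UHRF1 SRA domain binding a hemimethylated CpG hairpin DNA probe; 0% = median of test compound wells and 100% = reference inhibitor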
# PLCb3 inh: blocks human PLC-beta3 enzyme activity. Q01970. Purified PLC-beta3, fluorogenic substrate, fluorescence. inhibition, % at 12.2 µM. hit rate 0.18% among 370,000. AID 720704; in the data active means inhibition above about 11%;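 further: 0% = median of compound wells on plate and 100% = full blocker control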
# PLCg1 inh: blocks human PLC-gamma1 enzyme activity | inhibition, % at 12.2 µM | purified PLC-gamma1, fluorogenic substrate, fluorescence | AID 720700 | hit rate 0.84% among 370,000; in the data active means inhibition above about 9.5%
# Starred values were filed as active, the others as inactive.
SMILES,LEDGF integ inh,MBD2 DNA inh,UHRF1 MBD2 ctr,PLCb3 inh,PLCg1 inh
COC/C=C/C1=CC2=CC(=O)C(C)(OC(=O)C3CCCC3)C(=O)C2=CO1 (configuration not stated),64*,5,29*,-43,-18
CC1=CC(c2ccccc2)n2nnnc2N1 (configuration not stated),-1,1,35*,-90,-86
COC(=O)c1ccc2nc(-c3ccc(F)cc3)c(Cc3ccccc3)n2c1,7,2,23*,-108,-82
Cc1ccc(NC(=O)C2CCCN2S(=O)(=O)c2cccnc2)cc1C (configuration not stated),-1,0,-1,2,1
CC1C(c2ccccc2)C(C#N)(C#N)C2(C#N)C(=O)NC1(N)C2C (configuration not stated),-2,6,23*,-1,-1
COC(=O)C(C)(C)NC(=O)c1cccs1,-2,0,-1,-1,-4
COc1ccc(N2Cc3ccccc3/C2=N\C(=O)Nc2ccccc2)cc1,3,2,22*,-1,2
CCOC(=O)C1CCCN(c2c(C(=O)c3ccccc3)cnc3ccccc23)C1 (configuration not stated),2,4,38*,-4,-2
O=C(Oc1ccc(Br)cc1C(=S)N1CCCC1)c1ccccc1Cl,0,-2,1,2,1
CC(C)C[C@@H]1COc2cc(N3CCCC3)ccc2S(=O)(=O)N1C,1,-5,0,0,1
COC(=O)Cn1ccnc1[N+](=O)[O-],0,4,2,6,6
COP(=O)(O)C(COCCC(CC(C)C)NC(=O)OCc1ccccc1[N+](=O)[O-])NC(=O)OCc1ccccc1 (configuration not stated),4,5,0,-3,-4
Cn1c(NC(=O)/C=C\c2ccccc2)cc(=O)n(C)c1=O,0,0,26*,2,3
COC(=O)Cn1nc(-c2cccc(OC)c2)c2ccccc21,3,0,1,-1,4
COc1ccc(OC)c(NC(=O)CSc2sc3c(O)cc(=O)[nH]c3c2C#N)c1,0,-1,10,-9,-4
CCCN1CCS(=O)(=O)N(Cc2cn(Cc3ccc(Cl)cc3)nn2)C(C(=O)OC)C1 (configuration not stated),2,2,9,0,0
Cc1cccc(NC(=O)CN2C(=O)N/C(=C/c3ccc(C)o3)C2=O)c1,4,-1,88*,-30,-31
COCCN=C1S/C(=C\c2cc(C)n(-c3ccc(F)cc3F)c2C)C(=O)N1C,-2,4,2,-18,-6
C/C(=N\Nc1ccc(C(F)(F)F)cn1)c1ccncc1,5,10,22*,-4,1
COC(=O)[C@]12C[C@H](CC(=O)N3CCSCC3)C(=O)N(Cc3cccc4ccccc34)C1=C[C@H](C1CCCC1)O[C@@H]2C,1,-4,3,4,8
COc1cccc(CC(NC(C)=O)C(=O)NC2CCN(c3c(Cc4ccccc4)c(C)nc4ncnn34)CC2)c1 (configuration not stated),0,7,26*,2,-1
CC(C)(C)Cc1c(-c2cccc(Cl)c2)nc2ccc(Cl)cn12,0,7,23*,-27,-21
CCOc1cc(C(=O)NC(C)Cc2cccs2)cc(OCC)c1OCC (configuration not stated),-3,7,1,-3,-1
N=C1/C(=C/c2ccc(OCc3ccccc3F)cc2)C(=O)N=C2SC(CC(=O)N3CCOCC3)=NN12,0,13,23*,-50,-31
CN(C)C(=O)[C@H]1C[C@H]1[C@@H](O)[C@H](CO)NC(=O)[C@H](Cc1ccccc1)NC(=O)OC(C)(C)C,11,12,28*,3,0
Cc1cc(C)c2nc3sc(C(=O)N4CCOCC4)c(N)c3cc2c1,-1,-6,37*,-349,-234
Oc1ccccc1/C=N/Nc1nn[nH]n1,0,-3,1,-5,-1
COc1cc(/C=N/NC(=O)C(Cc2c[nH]c3ccccc23)NC(=O)OCc2ccccc2)cc([N+](=O)[O-])c1O (configuration not stated),6,-13,-8,9,11*
CCCCn1c(N)c(N(CCOC)C(=O)c2ccc(C)o2)c(=O)[nH]c1=O,0,3,22*,-4,-6
CN(C)C1=NC[C@H](Cc2ccccc2)N1CCCC1CCCCC1,-3,6,-1,2,0
